Assay results from PubChem BioAssay (Tox21).
Results filed as inconclusive are left out. Calls of active or inactive are those of the source. The call rests on the fitted dose curve; in most records, active means well fitted cell-killing curve with a large enough effect in the repeat runs; inconclusive means weak or mixed curves, or effect the other way; inactive means flat fitted curve, though single readings scatter.

experiment: Nuclear factor erythroid 2-related factor 2/antioxidant responsive element (Nrf2/ARE) small molecule agonists: qHTS cell viability counter screen in human keratinocytes (AID 1919968); settings: KeratinoSens HaCaT ARE cells viability, CellTiter-Fluor, 24 h; series mostly up to 92.4 µM; activity change, negative = cytotoxicity: at the top concentration; further: nearly all actives have a fitted effect of over 55% in size
From the text: U.S. Tox21 Program National Center for Advancing Translational Sciences [NCATS] Division of Preclinical Innovation [DPI] U.S. Environmental Protection Agency [EPA] National Institutes of Environmental Health Sciences [NIEHS] National Toxicology Program [NTP] U.S. Food and Drug Administration [FDA] Tox21 Assay Overview: Oxidative stress has been implicated in the pathogenesis of a variety of diseases ranging from cancer to neurodegeneration. The antioxidant response element (ARE) signaling pathway plays an important role in the amelioration of oxidative stress. The KeratinoSens (Givaudan, Switzerland) is an in vitro test method which quantifies luciferase induction as a measure of activation of Keap1-Nrf2-antioxidationt/electrophile response element (ARE) dependant pathway in HaCaT human keratinocytes stably transfected with a selectable plasmid. The KeratinoSens assay is a cell-based assay with a reporter cell line to detect potential skin sensitizers by their ability to induce the Nrf2/ARE-response. The activation of the report gene under culture conditions can be detected by ONE-Glo Luciferase Assay System (Promega, Madison, WI). This cell line has been used to screen the Tox21 10K compound library to identify agonists that induce oxidative stress. The cytotoxicity of the Tox21 compound library against the KS-ARE cell line was tested in parallel by measuring the cell viability using CellTiter- Fluor assay system (Promega, Madison, WI) in the same wells.
Tox21 Assay Protocol Summary: HaCaT derived cell line KeratinoSens were dispensed at 1,500 cells/5uL/well in 1536-well white wall/solid bottom plates using a Multidrop Combi (ThermoFisher Scientific, Waltham, MA) dispenser. After the assay plates were incubated at 37 C/5% CO2 for 5 h, 23 nL of compounds dissolved in DMSO, positive controls or DMSO only was transferred to the assay plate by a pintool workstation (Kalypsys, San Diego, CA). The plates were incubated at 37 C/5% CO2 for 23 h, followed by addition of 1uL/well of CellTiter-Fluor reagent into the assay plates using a Flying Reagent Dispenser (Aurora Discovery, San Diego, CA) for cell viability readout that measures cytotoxicity. After 1 h incubation at 37 C/5% CO2 the fluorescence intensity was measured using a ViewLux (PerkinElmer, Shelton, CT) plate reader.
On the % scale 0 is the no-effect control and ±100 the full control effect; potency means the concentration at half of the fitted maximal effect.

Row | Compound | activity change, negative = cytotoxicity | Potency
1 | CCOc1ccccc1N | -13.1% (inactive) | 
2 | C1=CCC(c2ccccc2)CC1 (stereo not given) | 0.965% (inactive) | 
3 | NC(CS)C(=O)O (stereo not given) | 4.04% [at 42.5 µM] (inactive) | 
4 | COc1c(Br)cc(Br)c(C)c1Br | 1.19% (inactive) | 
5 | CN1CCC[C@@H]1Cc1c[nH]c2ccc(CCS(=O)(=O)c3ccccc3)cc12 | -6.84% [at 42.5 µM] (inactive) | 
6 | CC1=CC(=O)CC(C)(C)C1=O | -2.4% (inactive) | 
7 | CC(C)(C)NSc1nc2ccccc2s1 | 18.5% (inactive) | 
8 | O=C(O)c1cc(O)c2ccccc2c1O |  | 6.11 µM (active)
9 | CCCCCCCCOCCCN |  | 68.6 µM (active)
10 | Cl[Si](Cl)(c1ccccc1)c1ccccc1 | 4.13% (inactive) | 
11 | CCO[Si](CCCCl)(OCC)OCC | 0.0755% (inactive) | 
12 | CCOC(=O)NNc1ccc(N(CC)CC(C)O)nn1 (stereo not given) | 0.972% [at 42.5 µM] (inactive) | 
13 | CC1(C)CC(O)CC(C)(C)N1 | 0.209% (inactive) | 
14 | Oc1ccc(Nc2ccccc2)cc1 | 0.0557% (inactive) | 
15 | CC(=O)OCC(=O)[C@@]1(OC(C)=O)[C@@H](C)C[C@H]2[C@@H]3C[C@H](F)C4=CC(=O)C=C[C@]4(C)[C@@]3(F)[C@@H](O)C[C@@]21C | -0.789% [at 42.5 µM] (inactive) | 
16 | C/C=C/C(=O)Oc1c(CCCCCC(C)C)cc([N+](=O)[O-])cc1[N+](=O)[O-] |  | 17.2 µM (active)
17 | Cc1cc(NS(=O)(=O)c2ccc(N)cc2)nc(C)n1 | -0.196% [at 42.5 µM] (inactive) | 
18 | C=CCOc1nc(OCC=C)nc(OCC=C)n1 | 0.108% (inactive) | 
19 | Cn1c(=O)c2c(ncn2CC(O)CO)n(C)c1=O (stereo not given) | -0.238% [at 42.5 µM] (inactive) | 
20 | CC(C)CCCCCCc1ccc(OCCOCCO)cc1 | -4.33% (inactive) | 

Row | Compound | activity change, negative = cytotoxicity | Potency
21 | CC(C)(C)OC(=O)c1ccccc1C(=O)O | 5.69% (inactive) | 
22 | Oc1c(I)cc(I)c2cccnc12 | 8.07% [at 42.5 µM] (inactive) | 
23 | CCn1cc(C(=O)O)c(=O)c2cc(F)c(N3CCNCC3)nc21 | 6.34% [at 42.5 µM] (inactive) | 
24 | COc1ccccc1N1CCN(CCCCNC(=O)c2ccc(-c3ccc(C(C)=O)cc3)cc2)CC1 | 0.265% [at 42.5 µM] (inactive) | 
25 | Cc1ccc2ccccc2n1 | 5.67% (inactive) | 
26 | Oc1ccc(Cl)c2cccnc12 |  | 0.531 µM (active)
27 | CC(C)(C)NCC(O)COc1ccc(NC(=O)NC2CCCCC2)cc1 (stereo not given) | -16.1% [at 42.5 µM] (inactive) | 
28 | OCCCc1cccnc1 | 4.71% (inactive) | 
29 | O=C(O)/C=C/c1ccc(/C=C/C(=O)O)cc1 | 3.42% [at 42.5 µM] (inactive) | 
30 | O=C1CCCCCCCCCCOCCCCO1 | 0.347% (inactive) | 
31 | CCCCC(CC)CN1C(=O)C2C3C=CC(C3)C2C1=O (stereo not given) | 0.737% (inactive) | 
32 | CCCCNc1c(C(=O)OCC)c(C)nc2c1cnn2CC | 0.596% [at 42.5 µM] (inactive) | 
33 | O=C1OC(=O)c2cccc3cccc1c23 | 14.7% (inactive) | 
34 | COc1cc2nc(Cl)nc(N)c2cc1OC | -6.38% [at 42.5 µM] (inactive) | 
35 | CCCCNS(=O)(=O)c1ccc(C)cc1 | 1.46% (inactive) | 
36 | C=COCCCCO | -2.44% (inactive) | 
37 | CC(C)(C(=O)c1cccnc1)c1cccnc1 | -0.282% [at 42.5 µM] (inactive) | 
38 | CC(CN1CC(=O)NC(=O)C1)N1CC(=O)NC(=O)C1 (stereo not given) | -1.92% (inactive) | 
39 | Fc1ccc([C@@H]2CCNC[C@H]2COc2ccc3c(c2)OCO3)cc1 | -21.1% [at 42.5 µM] (inactive) | 
40 | CCOC(=O)OC(C)OC1=C(C(=O)Nc2ccccn2)N(C)S(=O)(=O)c2ccccc21 (stereo not given) | 0.207% [at 42.5 µM] (inactive) | 
